High-throughput results from PubChem.
Pyk2 oligo antag: blocks oligomerization of human Pyk2 in cells; 0.83% of 99,000 active; Q14289; Q293 cells, Pyk2 FERM NanoBiT luminescence; stronger effect = lower value; z-score (the deposit names both 25 µM and 10 µM);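 active = Z-score of -3 or lower, scaled per plate to the spread of control and sample wells; inactive = z-score above -3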;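 also: negative z-score means lost luminescence so less FERM oligomerization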
M1 antagonist: M1 muscarinic receptor (rat) antagonism | CHO-M1 cells, Fluo-4 calcium, ACh EC80 antagonist mode; stronger effect = lower value | P08482 | AID 628 | B-score at 10 µM | 3.4% of 64,000 active;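 active = calcium fluorescence response, raw or row-and-column corrected B-score, differing from the plate sample mean either way at a set confidence level, mostly lower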
Cav32 inh: human Cav3.2 channel inhibition, primary screen. O95180. Cav3.2-expressing cells, Fluo-4 calcium fluorescence FDSS; stronger effect = lower value. B-score at 10 µM. 4% of 100,000 active. AID 449739;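 active = single-dose well whose peak fluorescence ratio is a statistical outlier from its plate by either plate-standardised score or position-corrected B-score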
M1 agonist: M1 muscarinic receptor agonism | CHO-M1 cells, Fluo-4 calcium fluorescence, agonist mode; stronger effect = higher value | B-score at 10 µM | 3% of 64,000 active | AID 626;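 active = fluorescence rise, raw or as B-score row- and column-corrected plate score, outside the 99.7% band of its plate's samples, either direction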
M1 ag confirm: rat M1 muscarinic agonism, confirmation; shares compounds with M1 agonist; CHO-M1 cells, Fluo-4 calcium fluorescence, agonist mode; actives lie on both sides; fluorescence change (max-min) at 10 µM; 19% of 1,700 active;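 active = fluorescence change differs from the solvent-only DMSO control mean at a set confidence level in both duplicate runs; inconclusive = differs from solvent-only control mean in just one of two runs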;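 also: an EC20 dose of acetylcholine follows compound addition during the same imaging run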
M4 agonist ctr: rat M4 muscarinic agonism, M1 counter-screen | CHO M4/Gqi5 cells, Fluo-4 calcium fluorescence, agonist mode; actives lie on both sides | fluorescence change (max-min) at 10 µM | 9% of 1,700 active | shares compounds with M1 agonist;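 active = fluorescence change differing from the plate's solvent-only control wells at 99.7% confidence in both duplicates, whether higher or lower; inconclusive = differs from solvent controls in only one of two duplicates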
Numbers stand for hits; – = inactive; ? = inconclusive; · = not tested or not shown. Sampled rows, rich in hits. Any-hit rate of the full collection: about 7.1%.

SMILES	Pyk2 oligo antag	M1 antagonist	Cav32 inh	M1 agonist	M1 ag confirm	M4 agonist ctr
COc1ccc(OC)c(/C=c2\sc3nc(-c4cccs4)nn3c2=O)c1	–	–	–	13	478	556
COCCOC(=O)C1=C(C)OC(N)=C(C#N)C1c1ccc2c(c1)OCO2 (centres undefined)	–	–	–	–	·	·
CCOC(=O)/C(C#N)=C1\Nc2ccccc2N=C1N(CC(C)C)CC(C)C	–	–	–	8.1	?	–
COc1cc(/C=c2\s/c(=C(/C#N)C(=O)N3CCCC3)n(-c3ccccc3)c2=O)ccc1O	-3.04	–	–	48	–	–
CCO[C@H]1OC(C(=O)Nc2ccccc2)=C[C@@H](c2cn(C(C)=O)c3ccccc23)[C@@H]1CCCO	·	·	–	·	·	·
CCOC(=O)N1CCC(NCCNC(=O)c2ccccc2Cl)CC1	–	-9.1	–	25	267	?
N#Cc1cc(-c2ccccc2)c[nH]c1=O	–	·	–	·	·	·
CCOC(=O)CNc1c(-c2ccc(O)cc2)nc2ccccn12	–	–	–	–	·	·
O=S(=O)(Nc1ccc2nc(C(F)(F)F)[nH]c2c1)c1ccccc1	–	–	–	2.4	–	–
CCSc1nc2c(c(=O)[nH]c(=O)n2C)n1CC(O)COc1ccccc1C (centres undefined)	–	–	–	–	·	·
Cc1ccc2cc(C#N)c(SCC(=O)NCC3CCCO3)nc2c1 (centres undefined)	–	–	–	–	·	·
Cc1ccc2[nH]c3c(NCc4ccco4)ncnc3c2c1	–	–	–	8.5	–	–
CCC(C)(C)NC(=O)C(c1ccco1)N(C(=O)Cn1nnc2ccccc21)c1ccc2c(c1)OCO2 (centres undefined)	–	–	–	17.3	-31.6	?
Cc1nc(SCC(=O)N2CCC(C(N)=O)CC2)n[nH]1	–	–	–	3.9	?	–
Cc1ccc(S(=O)(=O)c2c(N)n(CCN3CCOCC3)c3nc4ccccc4nc23)cc1C	–	–	–	–	·	·
CC1(C)Cc2nc3sc4c(N(CCO)CCO)ncnc4c3cc2CO1	–	–	–	2.84	?	–
COc1cc(OC)c2nc(C)c3c(c2c1)N(c1ccc(O)cc1)CC3	–	·	·	·	·	·
COc1cccc(C(=O)OCc2ccccc2C#N)c1O	–	–	–	-2.17	-27.2	-79.3
Cc1ccc(CS/C(Nc2ccccc2C)=C(\C#N)C(=O)NCc2ccco2)c(C)c1	–	·	–	·	·	·
COc1ccc(OCC(O)Cn2c(=N)n(CCN3CCOCC3)c3ccccc32)cc1 (centres undefined)	–	–	–	7.47	–	–
Oc1ccc(-c2nc3ccccn3c2NCc2ccc3c(c2)OCO3)cc1	–	–	·	4	–	–
Cc1ccc2c(c1)nnn2C1CCN(S(=O)(=O)c2cccc(S(=O)(=O)N(C)C)c2)CC1	–	–	–	4.9	?	–
O=C(CNS(=O)(=O)c1ccc(F)cc1)N1CCN(c2ccccc2)CC1	–	–	–	–	·	·
CCCC(=O)Nc1cc(C)c(NC(=O)Cc2ccccc2)cn1	·	–	–	–	·	·
O=C(NCCc1ccccc1)c1ccc(-c2ccccc2C(F)(F)F)o1	·	·	–	·	·	·
SMILES	Pyk2 oligo antag	M1 antagonist	Cav32 inh	M1 agonist	M1 ag confirm	M4 agonist ctr
Cc1ccc(C2C(C#N)=C(N)Oc3c2sc2ccccc32)o1 (centres undefined)	·	–	–	109	165	–
Cn1c(C(=O)NC2CC2)cc2c(=O)n(C)c3ccccc3c21	·	–	–	–	·	·
CCOC(=O)c1cccc(NS(=O)(=O)c2ccc(NC(C)=O)cc2)c1	–	·	–	·	·	·
O=C1COc2ccc(C(=O)CSc3nnc(Cc4cccs4)n3-c3ccccc3)cc2N1	–	–	-5.36	5.19	–	–
Cc1cc(C)c2cc(C#N)c(SCC(=O)NCC3CCCO3)nc2c1 (centres undefined)	–	–	–	2.6	?	?
COC(=O)c1cc(=O)n(Cc2cccs2)c(=Nc2ccc(F)cc2)s1	·	·	–	·	·	·
COc1cc(NC(=O)c2ccco2)c(OC)cc1NC(=O)CSc1nnc(-c2cccs2)n1C	–	–	–	6.2	-32	?
CC1(C)CC(=O)C2=C(C1)N(c1cccc(O)c1)C1=C(C2)C(=O)CC(C)(C)C1	–	–	–	22.5	221	170
CCC(C(=O)O/N=C(\N)c1ccc(C)cc1)c1ccccc1 (centres undefined)	–	·	–	·	·	·
COc1ccc(Cl)cc1CN1CCN(c2nc(C)cc(C)c2C#N)CC1	–	–	–	7.45	–	–
CCC1Oc2ccc(C)cc2N(CC(=O)N2CCN(c3ccc(F)cc3)CC2)C1=O (centres undefined)	·	–	–	2.32	–	?
CN1C=CC2=C(C#N)C(N)C(C#N)(C#N)C(c3ccccc3)C2C1 (centres undefined)	-3.7	–	·	34	187	179
COC(=O)c1c(NC(=O)CN2CCN(c3ccccc3OC)CC2)c2cc(C)ccc2n1C	–	–	–	–	·	·
O=S(=O)(Nc1nc2ccccc2nc1N1CCN(c2ccccn2)CC1)c1ccc(Cl)cc1	–	–	-4.7	9.2	–	?
Cc1cc(C)nc(N/N=C/C(Cl)=C/c2ccccc2)n1	–	·	–	·	·	·
O=C(CCn1c(=O)c2sccc2n(CC(=O)OCc2ccccc2)c1=O)NCc1ccccc1	–	·	–	·	·	·
COc1ccccc1CNc1cc(CSc2ccc(Cl)cc2)nc(C)n1	–	·	–	·	·	·
O=C(Nc1ccccc1)C1=C[C@H](C2CC2)C[C@H](OCCCCO)O1	·	·	–	·	·	·
Cc1oc(-c2ccc(Cl)cc2)nc1CN1CCC(C(=O)N2CCc3ccccc3C2)CC1	·	-3.7	·	5.7	?	–
Cc1c(C(=O)Nc2ccc(F)cc2)oc2ccc(S(=O)(=O)N3CCC4(CC3)OCCO4)cc12	–	–	–	4.7	–	–
CC(CN1CCOCC1)OC(=O)c1ccc(Br)cc1 (centres undefined)	–	–	–	34	?	–
CCn1c(C2CC(=O)N(c3ccc(C)c(C)c3)C2)nc2ccccc21 (centres undefined)	·	–	–	–	·	·
COc1cc(NC(=O)c2cccc3c2C(=O)N(Cc2cccnc2)C3)cc(OC)c1OC	·	–	–	3.21	–	–
COc1ccc(CNC2CC(=O)N(C)C2=O)cc1 (centres undefined)	–	–	–	3.4	–	–
O=S(=O)(NCc1ccco1)c1cnc(Cl)c(Br)c1	–	·	·	·	·	·
CCCn1c(C2CC(=O)N(c3cc(OC)ccc3OC)C2)nc2ccccc21 (centres undefined)	·	–	–	3.7	–	–
Cc1onc(-c2ccccc2Cl)c1C(=O)N1CCc2ccccc2C1	–	·	–	·	·	·
Oc1ccc2oc3c(c2c1/C=N/n1cnnc1)CCCC3	–	–	–	1.3	?	–
O=C(NCc1ccccc1)c1cccc(NC(=O)c2ccco2)c1	–	–	–	–	·	·
